Values without a mark were called inactive. Unless noted, calls follow the shape of the dose curve; as a rule, active = well fitted cell-killing curve with a large enough effect in the repeat runs; inconclusive = weak or mixed curves, or effect the other way; inactive = flat fitted curve, though single readings scatter. Results filed as inconclusive are left out.
Test system: not listed separately
Assay: qHTS assay to identify small molecule agonists of the TGF-beta/Smad signaling pathway - cell viability counter screen (AID 1346829); also: top concentration of the series differs between compounds; nearly all actives have a fitted effect of over 45% in size
Conditions: SBE-bla HEK293T viability, CellTiter-Glo luminescence, 5 h; series mostly up to 76.8 µM; activity change, negative = cytotoxicity: at the top concentration
Procedure, shortened: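 Luminescence from CellTiter-Glo, read after a 30 min room-temperature incubation, gives cell viability of SBE-bla HEK 293T cells treated 5 hr with compounds at 37 C.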
For `C(=C\c1ccccc1)/c1ccccc1`, the “activity change, negative = cytotoxicity” value was 3.11%.
For `CC(CCC(=O)O)C(=O)O` (stereo not drawn), the “activity change, negative = cytotoxicity” value was 2.94%.
With `O=C(CCCN1CC=C(n2c(=O)[nH]c3ccccc32)CC1)c1ccc(F)cc1` the “activity change, negative = cytotoxicity” value was -4.97% [at 35.3 µM].
In the case of `CCOC(C)=O`, the “activity change, negative = cytotoxicity” value is reported as -4.95%.
For `CCCCC(CC)CN` (stereo not drawn), the “activity change, negative = cytotoxicity” value was -13.1%.
With `O=C(Nc1cccc2c(=O)cc(-c3nn[nH]n3)oc12)c1ccc(OCCCCc2ccccc2)cc1` the “activity change, negative = cytotoxicity” value was -12.2% [at 35.3 µM].
For `CCCCCCCCN`, the “activity change, negative = cytotoxicity” value was 2.34%.
In the case of `CC(O)c1ccccc1` (stereo not drawn), the “activity change, negative = cytotoxicity” value is reported as -0.96%.
In the case of `O=C(Cn1ccnc1[N+](=O)[O-])NCCO`, the “activity change, negative = cytotoxicity” value is reported as 14.1% [at 35.3 µM].
With `Cc1ccccc1S` the “activity change, negative = cytotoxicity” value was -0.765% [at 35.3 µM].
In the case of `O=C1c2ccccc2C(=O)C1c1nc2ccccc2c(Br)c1O`, the “activity change, negative = cytotoxicity” value is reported as -14.7%.
For `COC(=O)CS`, the “activity change, negative = cytotoxicity” value was 4.62%.
In the case of `CC1(C)O[C@@H]2C[C@H]3[C@@H]4C[C@H](F)C5=CC(=O)C=C[C@]5(C)[C@H]4[C@@H](O)C[C@]3(C)[C@]2(C(=O)CO)O1`, the “activity change, negative = cytotoxicity” value is reported as 18.6% [at 35.3 µM].
In the case of `CCC1NC(=O)c2cc(S(N)(=O)=O)c(Cl)cc2N1` (stereo not drawn), the “activity change, negative = cytotoxicity” value is reported as -6.77% [at 35.3 µM].
In the case of `CCCCCCCCCCC(=O)O`, the “activity change, negative = cytotoxicity” value is reported as -8.51%.
In the case of `CCC(C)(C)OC`, the “activity change, negative = cytotoxicity” value is reported as 5.85%.
With `C1COC1` the “activity change, negative = cytotoxicity” value was -5.11%.
In the case of `O=C1CCCCCCCCCCOCCCCO1`, the “activity change, negative = cytotoxicity” value is reported as -0.819%.
In the case of `COc1ccccc1N1CCN(CCCCNC(=O)c2ccc(-c3ccc(C(C)=O)cc3)cc2)CC1`, the “activity change, negative = cytotoxicity” value is reported as 7.44% [at 35.3 µM].
With `C=C/C(C)=C/C/C=C(\C)CCC=C(C)C` the “activity change, negative = cytotoxicity” value was 1.27%.
In the case of `O=C1c2ccccc2C(=O)c2c(O)c(O)cc(O)c21`, the “activity change, negative = cytotoxicity” value is reported as 1.97%.
In the case of `O=C(O)C[C@H](NC(=O)OCc1ccccc1)C(=O)O`, the “activity change, negative = cytotoxicity” value is reported as 8.76%.
In the case of `CC(=O)Oc1ccc([N+](=O)[O-])cc1CCl`, the “activity change, negative = cytotoxicity” value is reported as 6.86%.
With `CCCCCC#CC(=O)OC` the “activity change, negative = cytotoxicity” value was 12.1%.
With `CC(C)C(O)(c1ccc(OC(F)(F)F)cc1)c1cncnc1` (stereo not drawn) the “activity change, negative = cytotoxicity” value was -0.466%.
With `O=c1[nH]ncc2ccccc12` the “activity change, negative = cytotoxicity” value was 4.71%.
With `C=Cc1ccc(S(=O)(=O)O)cc1` the “activity change, negative = cytotoxicity” value was 2.31%.
With `Cc1cc(C)c(N)cc1C` the “activity change, negative = cytotoxicity” value was -24.3%.
With `CC1CC(OC(=O)C(O)c2ccccc2)CC(C)(C)N1C` (stereo not drawn) the “activity change, negative = cytotoxicity” value was 12.1% [at 35.3 µM].
For `CC(C)=CCC1C(=O)N(c2ccccc2)N(c2ccccc2)C1=O`, the “activity change, negative = cytotoxicity” value was -1.62% [at 35.3 µM].
For `CCOC(=O)OC(C)OC(=O)[C@@H]1N2C(=O)[C@@H](NC(=O)[C@H](N)c3ccccc3)[C@H]2SC1(C)C` (stereo partly drawn), the “activity change, negative = cytotoxicity” value was -5.08% [at 35.3 µM].
In the case of `OCCOCC#CCOCCO`, the “activity change, negative = cytotoxicity” value is reported as 1.07%.
For `c1csc(SSc2cccs2)c1`, the “activity change, negative = cytotoxicity” value was -10.7%.
In the case of `C=C(C)C(=O)OCCCCCCCCCCCCC`, the “activity change, negative = cytotoxicity” value is reported as -15.1%.
For `Cc1cc(C)cc(N)c1`, the “activity change, negative = cytotoxicity” value was 0.305%.
With `C[C@@H]1CN(CCCn2c3ccccc3c3ccccc32)C[C@H](C)N1` the “activity change, negative = cytotoxicity” value was -25.8% [at 35.3 µM].
For `NC(=O)c1ccncc1`, the “activity change, negative = cytotoxicity” value was 1.63%.
In the case of `CCOC(=O)/C=C/C(=O)OCC`, the “activity change, negative = cytotoxicity” value is reported as 0.888%.
For `O=C(O)c1ccc(OCCCOc2ccc(C(=O)O)cc2)cc1`, the “activity change, negative = cytotoxicity” value was 0.849% [at 35.3 µM].
With `CC(=O)N/N=C/c1ccc([N+](=O)[O-])o1` the “activity change, negative = cytotoxicity” value was 1.17% [at 35.3 µM].

Test system: not listed separately
Assay: qHTS assay to identify small molecule agonists of the TGF-beta/Smad signaling pathway (AID 1346859; active = well fitted activation curve with a large enough effect in the signal ratio in the repeat runs, not every such curve was filed as active; the % refers to the signal ratio)
Conditions: SBE-bla HEK293T, TGF-beta/Smad beta-lactamase reporter, 5 h; series mostly up to 76.8 µM; activation: at the top concentration
Procedure, shortened: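 Beta-lactamase reporter activity downstream of Smad binding elements was measured in stably transfected HEK 293T cells; compounds were incubated for 5 hr, substrate for 2 hr at room temperature.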
In the case of `C(=C\c1ccccc1)/c1ccccc1`, the “activation” value is reported as 2.51%.
With `CC(CCC(=O)O)C(=O)O` (stereo not drawn) the “activation” value was 2.54%.
In the case of `CCOC(C)=O`, the “activation” value is reported as -2.04%.
With `CCCCC(CC)CN` (stereo not drawn) the “activation” value was -8.17%.
In the case of `CCCCCCCCN`, the “activation” value is reported as 4.54%.
For `CC(O)c1ccccc1` (stereo not drawn), the “activation” value was -0.25%.
With `O=C(Cn1ccnc1[N+](=O)[O-])NCCO` the “activation” value was 2.07% [at 35.3 µM].
For `Cc1ccccc1S`, the “activation” value was 0.229% [at 35.3 µM].
In the case of `COC(=O)CS`, the “activation” value is reported as 1.77%.
For `CCC1NC(=O)c2cc(S(N)(=O)=O)c(Cl)cc2N1` (stereo not drawn), the “activation” value was 0.607% [at 35.3 µM].
In the case of `CCCCCCCCCCC(=O)O`, the “activation” value is reported as -1.26%.
For `CCC(C)(C)OC`, the “activation” value was 1.38%.
For `C1COC1`, the “activation” value was -0.542%.
With `COc1ccccc1N1CCN(CCCCNC(=O)c2ccc(-c3ccc(C(C)=O)cc3)cc2)CC1` the “activation” value was 2.88% [at 35.3 µM].
With `C=C/C(C)=C/C/C=C(\C)CCC=C(C)C` the “activation” value was -2.16%.
In the case of `O=C1c2ccccc2C(=O)c2c(O)c(O)cc(O)c21`, the “activation” value is reported as -8.03%.
For `O=C(O)C[C@H](NC(=O)OCc1ccccc1)C(=O)O`, the “activation” value was -0.296%.
With `CC(=O)Oc1ccc([N+](=O)[O-])cc1CCl` the “activation” value was -0.555%.
With `CCCCCC#CC(=O)OC` the “activation” value was 4.64%.
With `CC(C)C(O)(c1ccc(OC(F)(F)F)cc1)c1cncnc1` (stereo not drawn) the “activation” value was -1.64%.
For `O=c1[nH]ncc2ccccc12`, the “activation” value was 0.131%.
With `C=Cc1ccc(S(=O)(=O)O)cc1` the “activation” value was -1.01%.
In the case of `Cc1cc(C)c(N)cc1C`, the “activation” value is reported as 0.949%.
With `CC1CC(OC(=O)C(O)c2ccccc2)CC(C)(C)N1C` (stereo not drawn) the “activation” value was -2.42% [at 35.3 µM].
For `CC(C)=CCC1C(=O)N(c2ccccc2)N(c2ccccc2)C1=O`, the “activation” value was -5.93% [at 35.3 µM].
In the case of `CCOC(=O)OC(C)OC(=O)[C@@H]1N2C(=O)[C@@H](NC(=O)[C@H](N)c3ccccc3)[C@H]2SC1(C)C` (stereo partly drawn), the “activation” value is reported as 5.67% [at 35.3 µM].
With `OCCOCC#CCOCCO` the “activation” value was 2.24%.
For `c1csc(SSc2cccs2)c1`, the “activation” value was 3.35%.
With `C=C(C)C(=O)OCCCCCCCCCCCCC` the “activation” value was -7.63%.
For `Cc1cc(C)cc(N)c1`, the “activation” value was 1.07%.
With `C[C@@H]1CN(CCCn2c3ccccc3c3ccccc32)C[C@H](C)N1` the “activation” value was -4.53% [at 35.3 µM].
With `NC(=O)c1ccncc1` the “activation” value was 0.99%.
In the case of `CCOC(=O)/C=C/C(=O)OCC`, the “activation” value is reported as -5.97%.
With `O=C(O)c1ccc(OCCCOc2ccc(C(=O)O)cc2)cc1` the “activation” value was 0.0817% [at 35.3 µM].
In the case of `CC(=O)N/N=C/c1ccc([N+](=O)[O-])o1`, the “activation” value is reported as -0.279% [at 35.3 µM].

Molecular target: Thyrotropin-releasing hormone receptor (Homo sapiens) (UniProt P34981)
Sequence (P34981 whole entry, looked up): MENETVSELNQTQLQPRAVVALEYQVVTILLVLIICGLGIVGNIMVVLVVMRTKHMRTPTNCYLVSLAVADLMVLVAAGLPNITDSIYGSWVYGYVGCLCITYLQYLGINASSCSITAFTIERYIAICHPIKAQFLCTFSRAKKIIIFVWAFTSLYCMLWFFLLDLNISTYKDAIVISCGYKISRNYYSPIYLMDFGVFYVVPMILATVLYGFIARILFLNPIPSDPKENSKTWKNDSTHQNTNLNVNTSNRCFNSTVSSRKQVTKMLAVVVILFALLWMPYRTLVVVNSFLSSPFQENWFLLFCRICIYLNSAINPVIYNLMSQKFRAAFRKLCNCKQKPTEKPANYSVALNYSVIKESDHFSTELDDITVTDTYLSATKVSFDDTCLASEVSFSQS
Assay: qHTS assay to identify small molecule antagonists of the thyrotropin-releasing hormone receptor (TRHR) signaling pathway (AID 1346877; active = well fitted inhibition curve with a large enough effect in the repeat runs, not every such curve was filed as active)
Conditions: TRHR-HEK293, TRH-induced calcium fluorescence, antagonist mode; series mostly up to 51.3 µM; activity, negative = inhibition: at the top concentration
Procedure, shortened: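 Following an 18 h incubation at 37 °C and a 2 h calcium dye load, TRHR-HEK293 cells were exposed to compound (5 min, room temperature) and challenged with TRH, 1 nM final.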
For `C(=C\c1ccccc1)/c1ccccc1`, the “activity, negative = inhibition” value was -0.141%.
In the case of `CC(CCC(=O)O)C(=O)O` (stereo not drawn), the “activity, negative = inhibition” value is reported as 5.35%.
In the case of `CCOC(C)=O`, the “activity, negative = inhibition” value is reported as 0.508%.
For `CCCCC(CC)CN` (stereo not drawn), the “activity, negative = inhibition” value was 2.31%.
For `O=C(Nc1cccc2c(=O)cc(-c3nn[nH]n3)oc12)c1ccc(OCCCCc2ccccc2)cc1`, the “activity, negative = inhibition” value was -0.404% [at 23.6 µM].
In the case of `O=C(Cn1ccnc1[N+](=O)[O-])NCCO`, the “activity, negative = inhibition” value is reported as 0.56% [at 23.6 µM].
For `Cc1ccccc1S`, the “activity, negative = inhibition” value was 5.63% [at 23.6 µM].
With `O=C1c2ccccc2C(=O)C1c1nc2ccccc2c(Br)c1O` the “activity, negative = inhibition” value was -3.45%.
For `CCC1NC(=O)c2cc(S(N)(=O)=O)c(Cl)cc2N1` (stereo not drawn), the “activity, negative = inhibition” value was -0.125% [at 23.6 µM].
In the case of `CCCCCCCCCCC(=O)O`, the “activity, negative = inhibition” value is reported as -2.11%.
For `CCC(C)(C)OC`, the “activity, negative = inhibition” value was 1.54%.
With `C1COC1` the “activity, negative = inhibition” value was 1.09%.
With `O=C1CCCCCCCCCCOCCCCO1` the “activity, negative = inhibition” value was -6.48%.
For `C=C/C(C)=C/C/C=C(\C)CCC=C(C)C`, the “activity, negative = inhibition” value was -0.53%.
In the case of `O=C(O)C[C@H](NC(=O)OCc1ccccc1)C(=O)O`, the “activity, negative = inhibition” value is reported as -3.14%.
In the case of `CC(=O)Oc1ccc([N+](=O)[O-])cc1CCl`, the “activity, negative = inhibition” value is reported as 1.7%.
With `CC(C)C(O)(c1ccc(OC(F)(F)F)cc1)c1cncnc1` (stereo not drawn) the “activity, negative = inhibition” value was 0.175%.
For `O=c1[nH]ncc2ccccc12`, the “activity, negative = inhibition” value was 3.7%.
For `C=Cc1ccc(S(=O)(=O)O)cc1`, the “activity, negative = inhibition” value was 3.94%.
For `CC1CC(OC(=O)C(O)c2ccccc2)CC(C)(C)N1C` (stereo not drawn), the “activity, negative = inhibition” value was -3.02% [at 23.6 µM].
With `CC(C)=CCC1C(=O)N(c2ccccc2)N(c2ccccc2)C1=O` the “activity, negative = inhibition” value was -0.449% [at 23.6 µM].
For `CCOC(=O)OC(C)OC(=O)[C@@H]1N2C(=O)[C@@H](NC(=O)[C@H](N)c3ccccc3)[C@H]2SC1(C)C` (stereo partly drawn), the “activity, negative = inhibition” value was 0.44% [at 23.6 µM].
For `C=C(C)C(=O)OCCCCCCCCCCCCC`, the “activity, negative = inhibition” value was -2.38%.
For `Cc1cc(C)cc(N)c1`, the “activity, negative = inhibition” value was -1.92%.
In the case of `C[C@@H]1CN(CCCn2c3ccccc3c3ccccc32)C[C@H](C)N1`, the “activity, negative = inhibition” value is reported as 1.96% [at 23.6 µM].
With `CCOC(=O)/C=C/C(=O)OCC` the “activity, negative = inhibition” value was -2.29%.
In the case of `O=C(O)c1ccc(OCCCOc2ccc(C(=O)O)cc2)cc1`, the “activity, negative = inhibition” value is reported as -4.9% [at 23.6 µM].
For `CC(=O)N/N=C/c1ccc([N+](=O)[O-])o1`, the “activity, negative = inhibition” value was -5.35% [at 23.6 µM].
% is scaled to controls: 0 for no effect and ±100 for the full control effect.
